Rows were chosen to be rich in hits. Some 1.6% of all compounds tested hit in one or more screens of this group.
12-LOX inh: blocks human arachidonate 12S-lipoxygenase. P18054. purified 12hLO, xylenol orange hydroperoxide absorbance. Potency, µM (doses to about 108 µM), for the others: at the highest dose activity change, negative = inhibition, actives largely listed as inhibitors. 580,000 compounds, 1.1% hits. AID 1671190; also: % is scaled to controls: 0 for no effect and ±100 for the full control effect
Target sequence (P18054 whole entry, looked up): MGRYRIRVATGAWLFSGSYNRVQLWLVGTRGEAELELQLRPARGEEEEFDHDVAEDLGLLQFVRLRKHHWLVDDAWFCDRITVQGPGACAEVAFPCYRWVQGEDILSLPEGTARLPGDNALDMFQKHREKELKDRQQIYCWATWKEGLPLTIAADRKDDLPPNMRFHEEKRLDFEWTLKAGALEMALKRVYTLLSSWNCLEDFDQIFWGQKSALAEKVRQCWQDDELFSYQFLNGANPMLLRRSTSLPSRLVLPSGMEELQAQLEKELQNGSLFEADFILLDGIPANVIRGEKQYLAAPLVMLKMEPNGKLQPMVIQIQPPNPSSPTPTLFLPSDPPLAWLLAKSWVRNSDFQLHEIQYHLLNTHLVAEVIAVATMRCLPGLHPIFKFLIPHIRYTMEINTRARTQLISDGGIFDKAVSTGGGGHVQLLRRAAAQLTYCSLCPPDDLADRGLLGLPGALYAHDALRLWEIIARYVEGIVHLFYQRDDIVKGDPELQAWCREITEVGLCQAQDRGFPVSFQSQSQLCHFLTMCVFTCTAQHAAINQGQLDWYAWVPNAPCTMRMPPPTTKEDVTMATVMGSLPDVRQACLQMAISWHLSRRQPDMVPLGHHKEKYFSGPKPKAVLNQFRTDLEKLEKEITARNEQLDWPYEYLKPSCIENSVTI
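Purified human 12hLO at 150 nM in 25 mM Hepes, 0.01% Triton X-100, pH 7.0, preincubated 15 min at room temperature with compound. Reaction started with 40 uM arachidonic acid, 30 min at room temperature. Hydroperoxide measured by Fe-xylenol orange, 573/405 nm absorbance ratio.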
gsp antag: gsp mutant antagonism | gsp-mutant cells, cAMP HTRF, 30 min | Potency, µM (top dose mostly 76.9 µM), inactives show top-dose activity change, negative = inhibition, most hits filed as inhibitors | 340,000 compounds, 0.4% hits; calls by dose curve; cell line not stated here;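 also: intracellular cAMP measured with PDE inhibitor Ro 20-1724 present during compound exposure; % is scaled to controls: 0 for no effect and ±100 for the full control effect; nearly all actives have a fitted effect of over 65% in size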
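Cells in G418 medium, seeded 16-24 h, 37C; buffer exchange to DPBS + 1 mM CaCl2, 0.5 mM MgCl2, 0.05% BSA; cpds in DMSO + […] (300 uM stock), 30 min 37C; HTRF cAMP detection.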
gsp agonist: agonists of gsp mutant (McCune-Albright syndrome) | gsp mutant cells, cAMP HTRF, 30 min | Potency, µM (top dose mostly 76.9 µM), for the others: top-dose activation (cAMP increase), hits mostly activators | 340,000 compounds, 0.13% hits | AID 624287; active = well fitted activation curve with a large enough effect; inconclusive = small, poorly fitted or top-dose-only effect, or another doubt; inactive = no such curve, though single readings can be large or run the other way; cell line not stated here;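 also: phosphodiesterase inhibitor Ro 20-1724 added with compounds to block cAMP breakdown; nearly all actives have a fitted effect of over 60% in size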
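Cells in DMEM/10% FBS with G418 were pretreated with compounds in DMSO plus […] (300 uM stock) for 30 min at 37C. cAMP was measured by HTRF (cAMP-d2 plus anti-cAMP antibody-K) after 30 min at room temperature.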
Mito fusion act: blocks mitochondrial division or promotes mitochondrial fusion; S. cerevisiae fusion-defective mutant growth rescue, CellTiterGlo 48 h; Potency, µM (highest dose often 46.1 µM), for inactives: at the highest dose growth rescue (activation), hits mostly activators; 320,000 compounds, 0.23% hits; also: % of control where 0% means no effect; nearly all actives have a fitted effect of over 45% in size
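Growth-rescue viability read-out: after 48 h at the non-permissive 37C in glycerol/ethanol YPEG, yeast mitochondrial fusion mutants are measured by CellTiterGlo luminescence; compounds (23 nl pinned per well) restoring growth score as division inhibitors or fusion activators.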
FUS suppressor: FUS proteinopathy suppression in yeast. S. cerevisiae FUS-expressing, growth rescue, OD600, 24 h. Potency, µM (titrated, usually from 76.6 µM), most hits filed as activators. 390,000 compounds, 0.24% hits. AID 1347120;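 also: plate controls were DMSO vehicle for no effect and reference control for full effect; nearly all actives have a fitted effect of over 55% in size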
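Compound concentration series was pinned onto galactose-induced FUS-expressing yeast seeded at OD 0.005. Plates sat 24hr at 30C; absorbance at 600 nm gave growth. DMSO served as background control.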
Starred values were filed as active, the others as inactive; i = inactive; ? = inconclusive; nt = no result shown; ! = not active in a repeat; [ ] = dose if it differs, or a comment. Unless noted, calls follow the shape of the dose curve; as a rule, active = well fitted curve in the direction sought with a large enough effect; inconclusive = small, poorly fitted or top-dose-only effect, or another doubt; inactive = no such curve, though single readings can be large; an effect the other way counts as inactive or inconclusive. Potency is read from the fitted curve at half-maximal effect.

SMILES	12-LOX inh	gsp antag	gsp agonist	Mito fusion act	FUS suppressor
Cc1nc(NC2CC2)sc1C(=O)NC1CCCC1	10.5%	nt	nt	nt	nt
CCOC(=O)c1cc(NC(=O)c2ccccc2)ccc1N1CCOCC1	-3.0%	nt	nt	nt	nt
CCCCN(CC)c1nc(-c2ccncc2)nc2ccccc12	?	10.0%	11.2%	17.8µM*	i
CCCCCCCCc1ccc(C(=O)CCN(C)C)cc1	12.6µM*	nt	nt	nt	nt
CN1CCCCCC1=Nc1ccc([N+](=O)[O-])cc1	124.8%	7.5%	8.1%[15.4 µM]	nt	i
CC1(NC(=S)Nc2ccc3ccccc3c2)CCS(=O)(=O)C1 (configuration not stated)	16.3%	-0.1%	0.9%	-7.0%	i
CCCCNC(=O)C1C(c2ccccc2)=Nc2ccccc2N1C(=O)c1ccc(C(F)(F)F)cc1 (configuration not stated)	-29.9%	nt	nt	nt	?
CCC(C)(C)c1ccc2c(C(=O)N3C[C@H](N)C[C@H]3C(=O)NC)csc2c1	12.6µM*	nt	nt	nt	nt
COC(=O)[C@]12C[C@H](CC(=O)N3CCCCC3)C(=O)N(Cc3cccc4ccccc34)C1=C[C@H](C1CCCC1)O[C@@H]2C	20.6%	nt	nt	nt	nt
CNC(=O)N1CCC(C2CCN(C(=O)CCCC(=O)O)C2)CC1 (configuration not stated)	-7.0%	nt	nt	nt	nt
Cc1ccccc1NC(=S)NCCc1ccccc1	?	-15.9%	-9.9%	-0.1%	nt
Cc1ccc2c(c1C)NC(C)CC2C (configuration not stated)	4.47µM*!	-0.3%	-12.8%	2.1%	i
CCc1nc(Nc2ccc(N3CCN(C(C)=O)CC3)cc2)c2oc3ccccc3c2n1	60.4%	-3.7%	25.2%	-4.2%	i
Cc1ccc(C)c(/C(O)=C2\C(=O)C(=O)N(c3nnc(C)s3)C2c2ccc(C(C)C)cc2)c1 (configuration not stated)	44.7µM*	nt	nt	nt	nt
O=C(NC(=S)Nc1ccc(Cl)cc1)c1ccccc1	44.7µM*	5.6%	17.0%	-0.1%	i
COc1ccc(NC(=S)Nc2nc(CC(=O)Nc3ccccc3OC)cs2)cc1	?	?	-8.6%	-3.4%	i
O=C(NCc1ccc(F)cc1)N1CCN(Cc2ccc(C(F)(F)F)cc2)CC1	27.7%	nt	nt	nt	nt
CCCCC1=CC2=CC(=O)C(C)(OC(=O)CC)C(=O)C2=CN1CCOC (configuration not stated)	nt	4.3%	-56.2%	-22.6%	i
C#CCOCCOCCOCCNc1nc(N2CCN(C(=O)CCCCCCCCCCNC(=O)Cn3cc(C[C@@H](C)O)nn3)CC2)nc(N2CCN(C(=O)CCCCCCCCCCNC(=O)[C@H](CCCCN)n3cc(C[C@@H](C)CC)nn3)CC2)n1	nt	-26.9%	nt	-7.0%	10µM*
Cc1ccc(C)c(/C=C/C(=O)c2cccc([N+](=O)[O-])c2)c1	-20.1%	nt	nt	nt	nt
NC(=O)[C@H](Cc1cc2ccccc2s1)NC(=O)[C@@H]1CC2(CC(c3cccc(NC(=O)[C@@H]4CCC(=O)N4)c3)=NO2)CN1C(=O)c1ccccc1 (some centres not stated)	-7.2%	-8.8%	?	-1.3%	35.5µM*
CC(=O)NCc1cccs1	2.1%	nt	nt	nt	nt
CN1C(=O)/C(=C/c2ccccc2Cl)Sc2ccc(C(=O)N3CCCC3)cc21	-3.0%	31.6µM*	1.4%	7.1%	?
Cc1ccnc(N/C=C(/Cl)C(=O)C(F)(F)F)c1	39.8µM*	nt	nt	nt	nt
Cn1c(=O)n(C)c2cc([N+](=O)[O-])c(N3CCN(S(=O)(=O)c4ccccc4)CC3)cc21	6.8%	25.1µM*	-60.8%	20.3%	nt
SMILES	12-LOX inh	gsp antag	gsp agonist	Mito fusion act	FUS suppressor
Cc1cc(C(F)(F)F)c(C#N)c(=S)[nH]1	15.8µM*	nt	nt	nt	nt
Cc1ccc(C(=O)NCC(=O)OCC(=O)c2ccc(Br)s2)cc1	?	10.7%	14.1µM*	-3.0%	i
Cc1nnc(NC(=O)c2cc(-c3ccco3)nc3ccccc23)s1	?	nt	nt	9.3%	nt
COc1cc(C)nc(N(C)S(=O)(=O)c2ccccc2Cl)n1	16.2%	31.6µM*	-1.1%	2.8%	i
O=C1N2CCCc3cccc(c32)C12Nc1ccccc1S2 (configuration not stated)	25.1µM*	-1.3%	-21.2%	-3.9%	nt
COc1ccccc1NC(=O)c1c(C)nc2ccccc2c1C(=O)O	14.1µM*	6.9%	2.8%[15.4 µM]	-0.2%	i
CC(=O)Nc1ccc(NC(=S)NC(=O)c2ccc(Cl)cc2)cc1	5.62µM*	nt	nt	nt	nt
O=C(CN1C(=O)NC(c2ccc(Cl)cc2)C2=C1COC2=O)Nc1cccc(Br)c1 (configuration not stated)	10µM*	nt	nt	nt	nt
COc1ccc(N(CC(=O)N/N=C/c2ccc(OC)cc2OC)S(=O)(=O)c2ccccc2)cc1	24.5%	31.6µM*	-4.8%	0.5%	i
O=C(NCC(c1ccco1)N1CCc2ccccc2C1)c1ccc(Cl)cc1 (configuration not stated)	14.1µM*	-16.1%	-3.5%	6.3%	i
CC1CCN(c2nc3ccccc3nc2SCC(=O)N2CCCCCC2)CC1	30.4%	nt	nt	nt	nt
FC(F)(F)c1ccccc1Cc1c(-c2ccco2)nc2ccc(Br)cn12	35.5µM*	nt	nt	nt	i
CC(C)Oc1cccc(C(=O)NC(=S)Nc2cccc(NC(=O)c3ccccc3Cl)c2)c1	10µM*	4.1%	-3.6%	-0.5%	i
CCCCn1c(N)c(N(CCOC)C(=O)c2cc(-c3ccc(OC)c(OC)c3)nc3ccccc23)c(=O)[nH]c1=O	15.8µM*	0.9%	7.1%	-2.3%	i
CC(=O)c1sc(N/N=C/c2cccc(O)c2)nc1C	14.7%	-9.8%	18.2%	-1.2%	i
CCn1c(-c2cc(-c3ccc(OC(C)C)cc3)nc3ccccc23)n[nH]c1=S	-12.4%	-9.2%	-11.1%	?	35.5µM*
Oc1ccccc1CNc1cnc2ccccc2c1	?	?	13.6%	-7.8%	i
CN1CCN(c2ccc(NC(=O)c3ccc(-c4ccc(Br)cc4)o3)cc2)CC1	50.1µM*	-10.8%	7.3%	-1.8%	i
Cc1cc(=O)oc2cc(OCC(=O)Nc3cccc(C(=O)O)c3)ccc12	3.5%	nt	nt	nt	nt
CC(C)C(=O)N1CCN(c2ccc(NC(=O)c3cccs3)cc2Cl)CC1	0.6%	28.2µM*	-20.8%	-1.3%	i
COC(=O)c1ccc(/C=C/C(=O)OCC(=O)Nc2sccc2C(N)=O)cc1	nt	28.2µM*	5.1%	nt	i
Cc1nn(-c2ccccc2)c(Cl)c1/C=C1\SC(=S)N(CCCCCC(=O)O)C1=O	-23.9%	?	?	0.2%	?
C/C(=N\NC(=O)c1ccn(C)n1)c1ccc(NC(=O)c2cccc(F)c2)cc1	4.47µM*	-0.4%	-4.7%	-0.6%	i
O=C(NN1C(=O)/C(=C/C=C/c2ccco2)SC1=S)c1ccccc1O	12.6µM*	-20.7%	1.8%[15.4 µM]	4.2%	i
O=C(Nc1ccc(N2CCN(CCOc3ccc(Cl)cc3)CC2)c(C(=O)O)c1)c1ccc(F)cc1	44.7µM*	nt	nt	nt	i
CC1=C/C(=C(/c2ccc(O)c(C)c2)c2ccccc2S(=O)(=O)O)C=CC1=O	?	0.4%	25.2%	-3.9%	i
COc1ccc(-c2csc(NC(=O)c3ccccc3Br)c2C(=O)O)cc1	17.6%	-28.0%	-3.5%[15.4 µM]	-11.4%	i
N#C/C(C(=O)N1CCCCC1)=C1\Nc2ccccc2S1	0.0%	-10.1%	?	16.9%	i

Compound activity deposited in PubChem BioAssay by National Center for Advancing Translational Sciences (NCATS).
